According to PubChem BioAssay:
Active and inactive are the calls of the source.

Key:
[1] = tested on: PRMT1 (protein arginine N-methyltransferase 1); test: small molecules binding arginine methyltransferase PRMT1 – biochemical, small-molecule microarray, 635 nm fluorescence, primary screen (AID 1088); conditions: higher = more signal;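 note: binding of Prmt1 protein to compounds spotted on small-molecule microarray slides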
[2] = growth effects on S. cerevisiae YJM789 – YJM789 clinical isolate, OD600, 24 h, basal, primary screen (AID 1089); conditions: higher = more signal, called active from +8 up or from −8 down;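 note: growth of clinical yeast isolate S. cerevisiae YJM 789 seeded 1000 cells per well; test concentration not given here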
[3] = S. pombe growth modifiers, basal conditions – strain 972, OD600, 24 h, no modulator, primary screen (AID 1090);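 note: basal condition with compound alone and no growth modifier present; test concentration not given here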; conditions: S. pombe 972 growth, higher = more signal, called active from +8 up or from −8 down
[4] = budding yeast growth modifiers under rapamycin – strain BY4716, OD600, 96 h, primary screen (AID 1091); note: test concentration not given here; conditions: S. cerevisiae BY4716 + rapamycin, higher = more signal, called active from +8 up or from −8 down
[5] = molecular target: Torsin-1A-interacting protein 2 (Homo sapiens) (UniProt Q8NFQ8); test: small molecules binding lysate-expressed LULL1 – cell lysate, human LULL1 lysate, 635/667 nm fluorescence, primary screen (AID 1092); conditions: small-molecule microarray, hLULL1 lysate binding, 635 nm fluorescence; higher = more signal;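 note: probe is lysate of COS7 cells overexpressing human LULL1; score merges per-feature 667 nm fluorescence with signal-to-noise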
[6] = optical density change of DRC41 E. coli – strain DRC41, OD650, 24 h, E. coli filamentation project, primary screen (AID 1093);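 note: MC1000 strain lacking acrAB efflux and sulA so SOS filamentation is blocked; test concentration not given here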; conditions: E. coli DRC41 growth, higher = more signal, called active from +8 up or from −8 down
[7] = probe aLefty2 binding to arrayed compounds – biochemical, biotinylated probe, 635/667 nm fluorescence, primary screen (AID 1094); conditions: small-molecule microarray, higher = more signal;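 note: score merges spot fluorescence near 667 nm with spot signal-to-noise ratio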
[8] = tested on: Noggin (protein binding on small-molecule microarray); test: small molecules binding Noggin protein – biochemical, 635/667 nm fluorescence, primary screen (AID 1095); conditions: 635 nm fluorescence, higher = more signal;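 note: score merges 667 nm feature fluorescence with signal to noise over triplicate slides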
[9] = molecular target: Neurogenic locus notch homolog protein 3 (Homo sapiens) (UniProt Q9UM47); test: small molecules binding NOTCH3 protein – biochemical, 635/667 nm fluorescence, primary screen (AID 1096); conditions: small-molecule microarray, 635 nm fluorescence, higher = more signal
[10] = probe aEGFR binding to arrayed compounds – biochemical, biotinylated probe, 635/667 nm fluorescence, primary screen (AID 1097); conditions: small-molecule microarray, higher = more signal;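 note: probe is a biotinylated anti-EGFR antibody binding compounds printed on slides; score combines fluorescence near 667 nm and signal to noise of each spot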

Sequence of Torsin-1A-interacting protein 2 (Homo sapiens) (Q8NFQ8 whole entry, looked up): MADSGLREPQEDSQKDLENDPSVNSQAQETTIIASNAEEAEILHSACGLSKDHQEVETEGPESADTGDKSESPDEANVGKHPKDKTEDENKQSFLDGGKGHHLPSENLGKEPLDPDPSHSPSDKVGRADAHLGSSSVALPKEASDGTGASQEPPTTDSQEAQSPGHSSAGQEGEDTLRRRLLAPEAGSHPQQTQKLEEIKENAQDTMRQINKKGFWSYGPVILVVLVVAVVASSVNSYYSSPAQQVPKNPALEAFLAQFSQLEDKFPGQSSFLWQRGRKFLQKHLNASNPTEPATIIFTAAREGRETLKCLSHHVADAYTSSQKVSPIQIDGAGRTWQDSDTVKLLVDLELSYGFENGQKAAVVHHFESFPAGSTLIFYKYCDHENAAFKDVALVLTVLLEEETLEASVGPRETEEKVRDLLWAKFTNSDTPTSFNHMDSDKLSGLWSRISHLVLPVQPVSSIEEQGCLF
Sequence of Neurogenic locus notch homolog protein 3 (Homo sapiens) (Q9UM47 whole entry, looked up): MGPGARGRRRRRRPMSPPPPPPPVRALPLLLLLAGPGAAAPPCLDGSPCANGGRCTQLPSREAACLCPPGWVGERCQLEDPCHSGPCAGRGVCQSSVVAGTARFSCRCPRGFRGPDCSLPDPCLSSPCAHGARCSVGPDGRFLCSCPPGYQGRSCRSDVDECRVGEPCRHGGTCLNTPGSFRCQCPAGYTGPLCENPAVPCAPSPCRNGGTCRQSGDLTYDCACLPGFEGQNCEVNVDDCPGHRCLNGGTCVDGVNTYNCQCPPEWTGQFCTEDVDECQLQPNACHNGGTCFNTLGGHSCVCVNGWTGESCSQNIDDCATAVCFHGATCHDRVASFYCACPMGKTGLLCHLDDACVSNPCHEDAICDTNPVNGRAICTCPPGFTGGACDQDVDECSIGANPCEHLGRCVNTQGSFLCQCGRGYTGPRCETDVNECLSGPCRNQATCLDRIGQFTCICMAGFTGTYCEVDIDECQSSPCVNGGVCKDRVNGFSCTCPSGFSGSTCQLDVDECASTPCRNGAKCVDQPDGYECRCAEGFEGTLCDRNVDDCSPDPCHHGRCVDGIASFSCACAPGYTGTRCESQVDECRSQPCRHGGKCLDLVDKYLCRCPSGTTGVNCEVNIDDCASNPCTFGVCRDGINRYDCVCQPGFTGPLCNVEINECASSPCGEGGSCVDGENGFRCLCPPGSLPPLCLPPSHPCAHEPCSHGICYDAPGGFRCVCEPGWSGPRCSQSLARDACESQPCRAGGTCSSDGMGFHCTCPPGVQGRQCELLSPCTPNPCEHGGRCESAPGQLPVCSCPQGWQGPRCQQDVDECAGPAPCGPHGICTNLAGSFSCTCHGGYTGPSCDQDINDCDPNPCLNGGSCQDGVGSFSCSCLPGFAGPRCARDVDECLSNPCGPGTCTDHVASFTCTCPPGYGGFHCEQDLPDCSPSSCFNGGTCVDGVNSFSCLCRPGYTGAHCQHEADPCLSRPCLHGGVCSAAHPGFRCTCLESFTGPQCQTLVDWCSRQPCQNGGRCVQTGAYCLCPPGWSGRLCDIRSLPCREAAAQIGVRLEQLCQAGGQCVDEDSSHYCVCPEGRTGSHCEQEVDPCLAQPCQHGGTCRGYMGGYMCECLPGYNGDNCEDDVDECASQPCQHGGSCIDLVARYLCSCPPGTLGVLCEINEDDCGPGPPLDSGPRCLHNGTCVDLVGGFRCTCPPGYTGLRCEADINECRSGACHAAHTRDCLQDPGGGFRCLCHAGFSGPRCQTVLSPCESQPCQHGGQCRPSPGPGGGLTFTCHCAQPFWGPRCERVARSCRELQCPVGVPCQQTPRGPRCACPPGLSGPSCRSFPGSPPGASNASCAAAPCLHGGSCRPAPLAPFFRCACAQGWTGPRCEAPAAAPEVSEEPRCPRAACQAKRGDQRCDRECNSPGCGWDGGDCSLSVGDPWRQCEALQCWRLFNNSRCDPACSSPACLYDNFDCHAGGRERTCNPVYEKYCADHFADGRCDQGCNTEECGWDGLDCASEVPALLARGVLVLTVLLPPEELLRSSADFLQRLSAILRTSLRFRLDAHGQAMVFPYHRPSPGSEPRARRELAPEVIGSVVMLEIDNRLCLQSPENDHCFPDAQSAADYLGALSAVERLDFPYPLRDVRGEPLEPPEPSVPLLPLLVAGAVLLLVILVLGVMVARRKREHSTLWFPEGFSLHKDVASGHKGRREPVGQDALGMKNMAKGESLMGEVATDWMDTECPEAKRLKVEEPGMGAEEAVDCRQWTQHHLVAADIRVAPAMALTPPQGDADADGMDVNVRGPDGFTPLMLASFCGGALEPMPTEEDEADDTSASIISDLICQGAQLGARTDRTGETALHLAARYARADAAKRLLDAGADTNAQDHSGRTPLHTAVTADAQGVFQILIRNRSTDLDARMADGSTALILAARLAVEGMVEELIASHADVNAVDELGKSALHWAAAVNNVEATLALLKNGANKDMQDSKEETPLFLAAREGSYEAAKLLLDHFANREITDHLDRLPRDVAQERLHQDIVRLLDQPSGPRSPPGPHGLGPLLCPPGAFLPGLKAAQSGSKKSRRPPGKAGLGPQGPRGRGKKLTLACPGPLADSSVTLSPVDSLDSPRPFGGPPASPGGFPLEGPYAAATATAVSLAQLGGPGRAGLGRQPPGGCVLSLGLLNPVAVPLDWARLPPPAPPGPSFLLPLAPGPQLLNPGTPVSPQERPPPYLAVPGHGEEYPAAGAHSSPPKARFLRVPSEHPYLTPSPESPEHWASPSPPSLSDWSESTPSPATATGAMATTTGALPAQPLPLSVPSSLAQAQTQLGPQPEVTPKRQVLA

Row | Compound | composite z-score [1] | z-score [2] | z-score [3] | z-score [4] | composite z-score [5] | z-score [6] | composite z-score [7] | composite z-score [8] | composite z-score [9] | composite z-score [10]
1 | CCCNC(=O)[C@@]1(C)c2ccccc2C(=O)N(Cc2ccc(OC(F)(F)F)cc2)[C@H]1c1ccc(CO)cc1 | 0.294 | -0.446 (inactive) | 0.242 (inactive) | -0.548 (inactive) | -0.416 | 0.922 (inactive) | 0.0241 | -0.432 | 0.13 | -0.18
2 | CC(C)N1C(=O)c2ccccc2[C@](C)(C(=O)NCCCN(C)C)[C@@H]1c1ccc(CO)cc1 | -0.109 | -0.763 (inactive) | -1.26 (inactive) | -1.36 (inactive) | 2.41 | 0.0321 (inactive) | 0.0071 | -0.818 | -1.28 | -0.22
3 | Cc1ccc(C(C)CC(O)C2C=CC3C(=O)NC(=O)C3N2Nc2ccccn2)o1 (stereo not given) | 1.09 | 0.633 (inactive) | 0.0293 (inactive) | 0.124 (inactive) | 1.94 | 0.504 (inactive) | -0.0225 | 0.312 | -0.233 | -0.0302
4 | CN(C)CCCN1C(=O)[C@@]2(c3ccc([N+](=O)[O-])cc3)CC(=O)N(C3CCCCC3)[C@@H]2c2ccc(CO)cc21 | -0.282 | -1.34 (inactive) | -1.09 (inactive) | -2.61 (inactive) | -0.933 | -1.22 (inactive) | -0.142 | -0.233 | -0.0488 | -0.103
5 | COCCOC(=O)N1C(=O)[C@@]2(c3cc(C#Cc4ccc(OC)cc4)ccc31)[C@H](C(N)=O)[C@H]1C(=O)O[C@H](c3ccccc3)[C@H](c3ccccc3)N1[C@@H]2c1ccc(O)cc1 | -1.57 | -0.613 (inactive) | -0.0532 (inactive) | 0.333 (inactive) | -0.839 | 1.84 (inactive) | -0.264 | -2.13 | -1.35 | -0.627
6 | CCCC[C@H]1C[C@@H]1[C@@H]1N(P(=O)(c2ccccc2)c2ccccc2)[C@](CO)(c2ccccc2)CC12CC2 | -0.153 | -0.485 (inactive) | -0.485 (inactive) | 5.22 (inactive) | 2.51 | -1.08 (inactive) | 0.325 | -0.686 | -0.318 | 0.0585
7 | O=C1C2C=CC(C(O)c3ccc(B(O)O)cc3)N(Nc3ccc([N+](=O)[O-])cc3)C2C(=O)N1c1ccccc1 (stereo not given) | 1.26 | -26.5 (active) | -16.1 (active) | 0.847 (inactive) | 2.54 | -0.465 (inactive) | 0.143 | 0.288 | 1.03 | 0.105
8 | C=C(CCCC)/C(=C/C[C@@H](OC(=O)c1ccncc1)c1ccc(CO)o1)c1cc(C(=O)OC)ccc1OC | 1.45 | -0.169 (inactive) | -1.75 (inactive) | -0.331 (inactive) | 2.3 | 0.635 (inactive) | -0.101 | 0.752 | 1.07 | 0.107
9 | NC(=O)[C@@]1(CCS(=O)(=O)c2ccccc2)N=C(c2ccc(OCCCO)cc2)O[C@H]1c1ccccc1 | 1.54 | -0.0366 (inactive) | -1.58 (inactive) | -0.918 (inactive) | 3.6 | 0.515 (inactive) | -0.046 | -0.316 | 0.667 | -0.0703
10 | O=C(NCC(O)CO)[C@@]1(Cc2ccccc2)COC(c2ccc(OCCCO)cc2)=N1 (stereo not given in full) | -0.546 | 0.0965 (inactive) | -0.92 (inactive) | -0.639 (inactive) | 1.1 | 0.869 (inactive) | -0.0809 | -0.891 | -1.18 | 0.132
11 | CCOC(=O)C[C@H]1[C@H](OC(=O)c2cc3ccccc3oc2=O)[C@@H](NC(=O)c2ccc3ccccc3c2)c2cc(OCCCO)ccc2N1C(=O)c1ccccc1 | 1.13 | -0.087 (inactive) | -1.05 (inactive) | 0.41 (inactive) | 1.6 | 1.06 (inactive) | -0.139 | 0.798 | 0.983 | -0.0829
12 | COc1ccc([Si](C)(C)[C@@H]2[C@@H](CCO)O[C@]3(C(=O)N(Cc4ccc(N5C(=O)c6cccc7cccc5c67)cc4)c4ccccc43)[C@H]2C)cc1 | 0.856 | 1.41 (inactive) | 1.54 (inactive) | 35.5 (active) | 0.854 | 0.631 (inactive) | -0.0728 | -0.753 | -0.017 | -0.208
13 | C=CCNC(=O)[C@H]1[C@@H]2C(=O)O[C@@H](c3ccccc3)[C@@H](c3ccccc3)N2[C@@H](c2ccc(O)cc2)[C@]12C(=O)Nc1ccc(C#Cc3ccc(OC)cc3)cc12 | 1.49 | -0.209 (inactive) | 1.14 (inactive) | 0.832 (inactive) | 2.86 | -0.451 (inactive) | 0.369 | 0.41 | 1.12 | 0.469
14 | O=c1cccc(-c2ccccc2)o1 | -0.159 | -1.42 (inactive) | -3.79 (inactive) | -0.482 (inactive) | -0.568 | -0.528 (inactive) | -0.18 | -0.124 | -0.435 | -0.136
